Assay outcomes from PubChem BioAssay.
C diff growth: C. difficile growth inhibitors, primary screen, HTS; Clostridium difficile clinical isolate growth, OD600, 24 h; active compounds read low; growth activity, negative = inhibition, % at 16 µg/mL (by protocol); 86,000 tested, 0.25% active;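 active = mean growth activity at or below -80% and every replicate also at or below -80%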;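 note: 0% = DMSO wells and -100% = levofloxacin 16 µg/mL wells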
T cruzi growth-1: T. cruzi intracellular proliferation inhibitors, primary screen, cell-based, beta-gal Tulahuen parasites, NIH3T3 host, luminescence. T. cruzi beta-gal in NIH3T3, GalScreen luminescence, 90 h. inhibition, % at 8.34 µM. 77,000 tested, 5.9% active. AID 624255, 2012;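 active = mean inhibition above about 93%, with at least 55% of replicates each passing it, limit read from the data, passing the limit was not always enough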
Pf Dd2 growth: P. falciparum Dd2 growth inhibitors, primary screen, SYBR Green fluorescence, single dose replicates. 72 h; active compounds read low. activity change, % at 10 µM. 94,000 tested, 2.3% active. AID 1159554, 2015; in the data active = activity change below about -80%
T cruzi growth-2: T. cruzi intracellular proliferation inhibitors, confirmation, cell-based, NIH3T3 host, beta-gal parasite, luminescence, cherry-pick; 5,600 tested, 72% active; inhibition, % at 8.35 µM; shares compounds with T cruzi growth-1; AID 651739, 2012; T. cruzi beta-gal in NIH3T3, GalScreen luminescence, 90 h;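 active = mean replicate inhibition above about 95% and at least 55% of replicates individually reaching it, limit read from the data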
T cruzi growth-3: inhibitors of intracellular T. cruzi replication, confirmation, NIH3T3 host cells, beta-gal parasites, cherry-pick, set 2; shares compounds with T cruzi growth-1; T. cruzi beta-gal in NIH3T3, GalScreen luminescence, 90 h; inhibition, % at 2.09 µM; 5,600 tested, 21% active;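 active = mean inhibition above about 95%, with at least 55% of replicates also reaching it, limit read from the data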;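 note: plate controls were neutral control median for no effect and positive control median for full effect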
3T3 cytotox: cytotoxicity in mouse NIH/3T3 fibroblasts, confirmation, cytotoxicity control for T. cruzi proliferation inhibitor project, cell-based, cherry-pick, single point; shares compounds with T cruzi growth-1; 5,600 tested, 14% active; cytotoxicity (signal decrease), % at 8.35 µM; AID 651742, 2012; NIH/3T3 viability, CellTiter-Glo ATP luminescence, 90 h;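 active = mean signal decrease across replicates above about 35% based on untreated-well scatter, with enough replicates individually passing, limit read from the data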;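 note: 0% = median of neutral control wells and 100% = median of positive control wells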
NIH3T3 tox 2: NIH/3T3 fibroblast cytotoxicity, confirmation, cytotoxicity control, cell-based, cherry-pick, single point, set 2 | inhibition, % at 24.9 µM | AID 651744, 2012 | shares compounds with T cruzi growth-1 | NIH/3T3 viability, CellTiter-Glo ATP luminescence, 90 h | 5,600 tested, 56% active;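 active = mean loss of cell viability signal at or above a set limit, and enough replicates individually reaching it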;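 note: 0% = median of neutral control wells and 100% = median of positive control wells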
Numbers without * were called inactive; · = not tested or not shown. Only some compounds are listed: those with a hit (about 6.8% of all), similar ones and a draw of the others.

SMILES | C diff growth | T cruzi growth-1 | Pf Dd2 growth | others
N#Cc1cccc(-c2ccc([C@H]3[C@@H](CO)N4CCCCN(C(=O)Cc5ccncc5)C[C@@H]34)cc2)c1 | 2 | 102* | 10 | T cruzi growth-2=78;T cruzi growth-3=-15;3T3 cytotox=-17;NIH3T3 tox 2=4
O=C1CNC[C@@H]2[C@H](c3ccc(Br)cc3)[C@H](CO)N12 | 11 | · | -49
N#Cc1cccc(-c2ccc([C@@H]3[C@H]4CN(C(=O)Cc5ccncc5)CCCCN4[C@H]3CO)cc2)c1 | 0 | 108* | 5 | T cruzi growth-2=74;T cruzi growth-3=3;3T3 cytotox=7;NIH3T3 tox 2=13
N#Cc1cccc(-c2ccc([C@H]3[C@H](CO)N4CCCCN(C(=O)Cc5ccncc5)C[C@@H]34)cc2)c1 | 3 | 118* | -70 | T cruzi growth-2=100*;T cruzi growth-3=82;3T3 cytotox=15;NIH3T3 tox 2=52*
O=C(Cc1ccccn1)N1CCCCN2[C@@H](CO)[C@@H](c3ccc(-c4ccccc4F)cc3)[C@@H]2C1 | -10 | 92 | -16
N#Cc1cccc(-c2ccc([C@@H]3[C@H](CO)N4CCCCN(C(=O)Cc5ccncc5)C[C@@H]34)cc2)c1 | -7 | 92 | -42
CCCNC(=O)N1[C@@H]2c3ccc(-c4ccccc4OC)c(=O)n3C[C@H]1[C@H](CO)[C@H]2C(=O)O | 1 | 9 | 9
COCC#Cc1ccc([C@@H]2[C@H]3CN(C(=O)Cc4ccccn4)CCCCN3[C@H]2CO)cc1 | -13 | 90 | -12
O=C(O)[C@H]1[C@H](CO)[C@H]2Cn3c(ccc(-c4cccnc4)c3=O)[C@@H]1N2S(=O)(=O)c1ccccc1F | 3 | 31 | -14
CC(C)NC(=O)N1[C@@H]2Cn3c(ccc(-c4cccc(C(=O)N(C)C)c4)c3=O)[C@H]1[C@@H](C(=O)O)[C@@H]2CO | -5 | -271 | ·
N#Cc1cccc(-c2ccc([C@H]3[C@@H](CO)N4CCCCN(C(=O)Cc5ccncc5)C[C@H]34)cc2)c1 | 2 | 81 | -24
N#Cc1cccc(-c2ccc([C@@H]3[C@@H](CO)N4CCCCN(C(=O)Cc5ccncc5)C[C@@H]34)cc2)c1 | 0 | 66 | 10
O=C(O)[C@@H]1[C@@H](CO)[C@@H]2Cn3c(ccc(-c4ccncc4)c3=O)[C@H]1N2C(=O)C1CCCCC1 | -5 | 58 | 3
